{
  "source": "PubChem BioAssay (EPA / NIEHS)",
  "note": "Calls of active or inactive are those of the source. The calls were made as follows: active = hit-call score of the fitted dose curve at least 0.9, where 1 is the maximum; inactive = score below 0.9.",
  "data": [
    {"read-out": "growth arrest and DNA damage 45 (GADD45G), GADD45G (gene 10912)", "experiment": "LTEA_HepaRG_GADD45G: Life Technologies and Expression Analysis (LTEA) Assay for growth arrest and DNA damage 45 (GADD45G) using HepaRG (AID 2283499)", "settings": "mRNA level, 48 h; actives raise or lower the signal", "description": "LTEA_HepaRG is a cell based, multiplexed-readout assay that uses HepaRG, a human liver cell line, with measurements taken at 48 hours after chemical dosing on a 96-well plate.LTEA_HepaRG_GADD45G is one of 102 assay component(s) measured in the LTEA HepaRG cell culture assay. It is a marker of Cell proliferation, survival, death.Data from the assay component LTEA_HepaRG_GADD45G was analyzed into 1 endpoint. This assay endpoint, LTEA_HepaRG_GADD45G, was analyzed with bidirectional fitting relative to DMSO as the negative control and baseline of activity. Using a type of inducible reporter, measures of mRNA induction for gain or loss-of-signal activity can be used to understand regulation of transcription factor activity. To generalize the intended target to other relatable targets, this assay endpoint is annotated to the mutagenicity response intended target family, where the subfamily is Cell proliferation, survival, death.\nA total of 1060 chemcials from the ToxCast library were tested in eight-point concentration-response experiments. Cell culture and cytotoxicity assays were conducted at Thermo Fisher Scientific's Custom Services facility (Madison, WI). A single lot of human HepaRG cells (Thermo Fisher Scientific, Frederick, MD) was used for the cell culture experiments. 96-well format collagen type I coated plates of human HepaRG cells were prepared using established methods. Briefly, cryopreserved HepaRG cells were thawed, plated at a density of approximately 100,000 cells/well in HepaRG Thaw, Plate, and General Purpose media (HPRG770, Thermo Fisher Scientific), and incubated for 48 hours. 0.5% DMSO was selected as vehicle control to balance the requisite need of DMSO in HepaRG cultures to maintain differentiation (for example, baseline metabolism, proportions of hepatocytes vs. cholangiocytes), while enabling further hepatic receptor pathway activation (for example, PXR and CAR) in response to chemical exposure. 48 hours after plating, the culture medium was replaced with HepaRG Serum-Free Incudtion Media. Cells were exposed to each test chemical in duplicate and maintained in CO2 incubators for another 48 hours. Chemical plates were thawed to room temperature and 200x concentrations of treatment groups were prepared. 8-point conentration-reponse curves were made with the highest exposure at 100 uM, followed by half-log dilutions, all in 0.5% DMSO. Each test plate contained variouse controls, induction positive controls (1mM phenobarbital), cytotoxicity positive controls ([…] aflatoxin B1), vehicle controls (0.5% DMSO), and total lysis controls (0.5% DMSO). Cell morphology images were taken using an Essen IncuCyte FLR automated microscope, with six 96-well plates imaged in about 24 minutes. Images were captured and exported and JPEG files. Spent culture media was transfered to black-well plates for the LDH assay, and remaining media was sorted at -80 C for later use. Cells were treated with RLT buffer and frozen until shipped for gene expression analysis. Total RNA was isolated from the cell suspension in 75 uL of Buffer RLT (Qiagen, Germantown, MD 20874) by Quintiles/Expression Analysis (Durham, NC) using a custom isolation procedure. Total RNA from each plate well was transferred to a preamplification plate. Fluidigm's 96.96 Dynamic ArrayTM (Fluidigm, Amsterdam, the Netherlands) technology was used for gene expression analyses by quantitative reverse transcription polymerase chain reaction (qRT-PCR, performed by Quintiles/Expression Analysis, Durham, NC)89. Standard TaqManTM Assays (Applied Biosystems/ThermoFisher Scientific, Foster City, CA) were used to assess the expression of 93 genes selected based on their selectivity and sensitivity to important hepatic receptors known to be modulated by environmental chemicals; importance in human hepatocyte functionality; and hepatotoxicity. […]", "values": [
      {"compound": "Cc1cccc2ccccc12", "outcome": "inactive"},
      {"compound": "Oc1ccc2ccccc2c1", "outcome": "inactive"},
      {"compound": "C[C@]12CC[C@@H]3c4ccc(O)cc4CC[C@H]3[C@@H]1CC[C@H]2O", "outcome": "inactive"},
      {"compound": "CCCCCCCCCCCCO", "outcome": "inactive"},
      {"compound": "Oc1ccccc1", "outcome": "inactive"},
      {"compound": "Clc1ccccc1C(c1ccccc1)(c1ccccc1)n1ccnc1", "AC50": "28 µM (active)"},
      {"compound": "O=c1[nH]sc2ccccc12", "outcome": "inactive"},
      {"compound": "O=C(Nc1ccc(Cl)cc1)Nc1ccc(Cl)c(Cl)c1", "AC50": "22.8 µM (active)"},
      {"compound": "CN(C)c1ccc(C(=C2C=CC(=[N+](C)C)C=C2)c2ccc(N(C)C)cc2)cc1", "AC50": "11.7 µM (active)"},
      {"compound": "CCN(Cc1cccnc1)C(=O)c1cccc(Cl)c1[C@]1(C)C(=O)N(Cc2ccc(OC)cc2OC)c2ccc(Cl)cc21", "outcome": "inactive"},
      {"compound": "c1ccc2n[nH]nc2c1", "outcome": "inactive"},
      {"compound": "O=c1c(-c2ccc(O)cc2)coc2cc(O)cc(O)c12", "outcome": "inactive"},
      {"compound": "O=C(O)Cn1c(=O)n(Cc2ccc(Br)cc2F)c(=O)c2ccc(Cl)cc21", "outcome": "inactive"},
      {"compound": "CCCCCCCCCCCC[N+](C)(C)C", "AC50": "78 µM (active)"},
      {"compound": "CC1=CC(=O)/C(=C(/C)O)C(=O)O1", "outcome": "inactive"},
      {"compound": "O=C(O)c1ccccc1C(=O)OCc1ccccc1", "AC50": "5.56 µM (active)"},
      {"compound": "CCCCCCCC[Si](OCC)(OCC)OCC", "outcome": "inactive"},
      {"compound": "CCCC(=O)OCCC(C)C", "outcome": "inactive"},
      {"compound": "CC1(C)NC(=O)N(c2ccc([N+](=O)[O-])c(C(F)(F)F)c2)C1=O", "AC50": "77.4 µM (active)"},
      {"compound": "O=c1ccc2ccccc2o1", "outcome": "inactive"},
      {"compound": "CCCCCc1ccc(N)cc1", "outcome": "inactive"},
      {"compound": "Cc1ccc2oc(CN(Cc3ccccc3)C(=O)Nc3c(F)cc(F)cc3F)c(-c3ccc(Cl)cc3)c2c1", "AC50": "77.2 µM (active)"},
      {"compound": "CN1C(=O)N(c2ccccc2Br)Cc2cnc(Nc3ccc4c(c3)OCC(CO)O4)nc21", "note": "(stereo not given)", "AC50": "66.6 µM (active)"},
      {"compound": "CCCOC(=O)c1cc(O)c(O)c(O)c1", "outcome": "inactive"},
      {"compound": "Cc1cn([C@H]2C[C@H](N=[N+]=[N-])[C@@H](CO)O2)c(=O)[nH]c1=O", "outcome": "inactive"},
      {"compound": "O=C(O)c1ccccc1-n1cc(C(=O)O)c(=O)c2cc(Nc3c(F)cc(F)cc3Cl)c(Cl)cc21", "outcome": "inactive"},
      {"compound": "c1ccc(C[n+]2cccc3ccccc32)cc1", "AC50": "43.6 µM (active)"},
      {"compound": "c1ccc2ccccc2c1", "outcome": "inactive"},
      {"compound": "CC[C@@H]1C[C@H](N(Cc2cc(C(F)(F)F)cc(C(F)(F)F)c2)C(C)=O)c2cc(C(F)(F)F)ccc2N1C(=O)OC(C)C", "outcome": "inactive"},
      {"compound": "CCO[Si](CCCNC(N)=O)(OCC)OCC", "outcome": "inactive"},
      {"compound": "O=C1c2ccccc2C(=O)N1CCc1noc(-c2ccc(CN3CCCCCC3)s2)n1", "outcome": "inactive"},
      {"compound": "O=C(OCCCCCCOC(=O)c1ccccc1)c1ccccc1", "outcome": "inactive"},
      {"compound": "CCCCCCCCCC(=O)O", "outcome": "inactive"},
      {"compound": "O=C1CCC(C2CCCCC2)CC1", "outcome": "inactive"},
      {"compound": "CCOC(=O)O[C@H](C)OC(=O)c1ccc2c(c1)cc(C(=O)NC1CCN(C(C)C)CC1)n2Cc1cc(-c2ccc(Cl)s2)on1", "outcome": "inactive"},
      {"compound": "CC(C)(O)c1ccc(CNC(=O)c2cccnc2Oc2ccc3nonc3c2)cc1", "outcome": "inactive"},
      {"compound": "Cc1ncc(CO)c(CO)c1O", "outcome": "inactive"},
      {"compound": "NC(=O)c1nc(-c2cccc(-c3cc(F)ccc3OCC(F)(F)C(F)(F)F)c2)n[nH]1", "outcome": "inactive"},
      {"compound": "Cc1ccc(C(C)C)cc1", "outcome": "inactive"},
      {"compound": "CCCCCCCCN(C)CCCCCCCC", "outcome": "inactive"}
    ]}
  ]
}
